Compound activity deposited in PubChem by National Center for Advancing Translational Sciences (NCATS).
An excerpt weighted towards active compounds, which were near 0.49% of everything screened.
Vif-APOBEC3G blk: qHTS for Inhibitors of Vif-A3G Interactions: qHTS | Potency, µM (titrated, usually from 46.1 µM), inactives show top-dose activity, negative = active, hits mostly inhibitors | HeLa A3G-eYFP + Vif (tagged APOBEC3G with the HIV-1 protein that degrades it), YFP fluorescence, overnight | 410,000 compounds, 0.076% hits | AID 602310, 2012 | DNA dC->dU-editing enzyme APOBEC-3G (Homo sapiens), Q9HC16; further: potency means the concentration at half of the fitted maximal effect; on the % scale 0 is the no-effect control and ±100 the full control effect; nearly all actives have a fitted effect of over 60% in size
Target sequence (Q9HC16 whole entry, looked up): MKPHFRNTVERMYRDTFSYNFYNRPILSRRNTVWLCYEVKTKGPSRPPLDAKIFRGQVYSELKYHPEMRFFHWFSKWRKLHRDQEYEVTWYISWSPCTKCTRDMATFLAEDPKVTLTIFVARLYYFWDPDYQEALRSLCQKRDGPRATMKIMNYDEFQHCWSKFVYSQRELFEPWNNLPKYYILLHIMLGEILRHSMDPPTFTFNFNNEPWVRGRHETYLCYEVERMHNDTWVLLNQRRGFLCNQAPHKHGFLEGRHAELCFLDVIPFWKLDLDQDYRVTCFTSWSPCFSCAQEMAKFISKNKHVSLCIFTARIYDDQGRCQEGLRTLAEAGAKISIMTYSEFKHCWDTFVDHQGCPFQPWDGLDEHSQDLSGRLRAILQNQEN
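Read-out is eYFP fluorescence (Ex 488/Em 500-530) from Vif-expressing HeLa A3G-eYFP cells; more signal means A3G escaped Vif-mediated degradation. Cells plated overnight, compound pinned in, incubated overnight at 37 deg C.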
Apoferritin bind: qHTS Assay for Identification of Novel General Anesthetics; Potency, µM (series often up to 77.5 µM), inactives show at the top dose activity change, negative = displacement, hits mostly inhibitors; apoferritin/1-aminoanthracene competitive binding, fluorescence; 350,000 compounds, 0.074% hits; Ferritin light chain (Equus caballus), P02791; further: potency means the concentration at half of the fitted maximal effect; on the % scale 0 is the no-effect control and ±100 the full control effect; nearly all actives have a fitted effect of over 20% in size
Target sequence (P02791 2-175 limits assumed): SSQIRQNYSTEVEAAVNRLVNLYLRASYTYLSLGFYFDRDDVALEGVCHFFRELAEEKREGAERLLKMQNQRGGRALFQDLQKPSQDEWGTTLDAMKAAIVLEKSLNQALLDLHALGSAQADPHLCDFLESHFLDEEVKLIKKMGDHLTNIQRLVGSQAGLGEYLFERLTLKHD
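Steps: apoferritin (10 uM) was premixed with half-saturated 1-AMA in PBS, compounds were pin-transferred, plates stood 10 min at room temperature, fluorescence was read at 380/535 nm, and curves were fitted with a Hill equation.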
LDHA block: qHTS assay for inhibitors of human lactate dehydrogenase. purified LDHA, NADH/diaphorase-resazurin fluorescence; hits give low values. activity change, % (values are at about 110 or 230 µM). 480,000 compounds, 0.15% hits; in the data active means activity change below about -30%; inconclusive means mostly about -25% to -30%;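 further: plate controls were DMSO wells for no effect and wells without enzyme for full effect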
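Human LDH5 at 2 nM final in Tris HCl pH 7.4 with 0.06 mM NADH and 0.2 mM pyruvate, reacted 5 minutes at room temperature. Remaining NADH coupled via diaphorase/resazurin; resorufin fluorescence read at 0 and 20 minutes, normalized to enzyme-free and DMSO wells.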
Vif-APOBEC3F blk: qHTS for Inhibitors of Vif-A3F Interactions: qHTS; HeLa A3F-eYFP + Vif (tagged APOBEC3F with the HIV-1 protein that degrades it), YFP fluorescence increase; Potency, µM (highest dose often 46.1 µM), without a hit: top-dose activity, negative = active; 390,000 compounds, 0.2% hits; AID 602313, 2012; further: potency means the concentration at half of the fitted maximal effect; % of control where 0% means no effect; nearly all actives have a fitted effect of over 65% in size
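HeLa cells stably expressing Vif plus C-terminally eYFP-tagged A3F were seeded, incubated overnight at 37 deg C, dosed with compound, incubated overnight again at 37 deg C. Yellow fluorescence (Ex 488/Em 500-530) reported blocked Vif-mediated A3F-eYFP degradation.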
Epigenetic derep: Quantitative High-Throughput Screen for Regulators of Epigenetic Control. murine LDR cells, GFP reporter derepression, 30 h. Potency, µM (top dose mostly 53.9 µM), inactives show at the top dose GFP activation, usual class: activators. 280,000 compounds, 0.2% hits. AID 1865, 2009; further: potency means the concentration at half of the fitted maximal effect; % of control where 0% means no effect; nearly all actives have a fitted effect of over 60% in size
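GFP-positive cell count by laser-scanning cytometry (objects 20–120 um) after 30 h, 37 C compound exposure of murine LDR cells; reporter is CMV-GFP integrated at a silenced locus, inducible by HDAC or DNMT inhibitors.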
* hit, by the source's call; [ ] = remark or other dose. Unless noted, the call rests on the fitted dose curve; in most records, active means well fitted curve in the direction sought with a large enough effect; inconclusive means small, poorly fitted or top-dose-only effect, or another doubt; inactive means no such curve, though single readings can be large; an effect the other way counts as inactive or inconclusive.

What do the screens show for `CCCCCCc1cc2cc(S(=O)(=O)c3ccc(F)cc3)c(=O)oc2cc1O`?
Vif-APOBEC3G blk: -6%; Apoferritin bind: 1%; LDHA block: -2; Vif-APOBEC3F blk: 3%; Epigenetic derep: 1%

How did COc1ccc(CCNC(=O)c2cccc(S(=O)(=O)N3CCCC3)c2)cc1 do in these assays?
Vif-APOBEC3G blk: 5%; LDHA block: -5; Vif-APOBEC3F blk: 1%

How did O=C1c2cccc3c([N+](=O)[O-])ccc(c23)C(=O)N1c1ccccn1 do in these assays?
Vif-APOBEC3G blk: 12%; Apoferritin bind: -11%; LDHA block: 17; Vif-APOBEC3F blk: 13µM*; Epigenetic derep: 1%

What do the screens show for `NC(=S)N/N=C/c1ccccc1OC(=O)/C=C/c1ccccc1`?
Vif-APOBEC3G blk: 0%; Apoferritin bind: -15%; LDHA block: -5; Vif-APOBEC3F blk: 11µM*

Results for C=CCN1C=CC(=CC=C(C#N)C#N)C=C1 ?
Vif-APOBEC3G blk: inconclusive; Apoferritin bind: -11%; LDHA block: -2; Vif-APOBEC3F blk: inconclusive; Epigenetic derep: -2%

How did Cc1sc2ncnc(N=Nc3c(O)[nH]c4ccccc34)c2c1C do in these assays?
Vif-APOBEC3G blk: -6%; Apoferritin bind: -4%; LDHA block: 1; Vif-APOBEC3F blk: 22µM*; Epigenetic derep: inconclusive

Results for O=C(O)Cc1sc(NC2CCCCC2)nc1-c1ccc(Cl)cc1 ?
Vif-APOBEC3G blk: -27%; Apoferritin bind: -18%; LDHA block: -1; Vif-APOBEC3F blk: 25µM*

Results for CC(=O)c1cccc(Nc2nc(-c3cccc(C)c3)nc3ccccc23)c1 ?
Vif-APOBEC3G blk: -18%; Apoferritin bind: -8%; LDHA block: 8; Vif-APOBEC3F blk: -12%; Epigenetic derep: 1%

What do the screens show for `COC(=O)/C(=C/c1ccc(F)cc1)NC(C)=O`?
Vif-APOBEC3G blk: 0%; Apoferritin bind: -1%; LDHA block: -3; Vif-APOBEC3F blk: 4%; Epigenetic derep: -1%

How did CCOC(=O)Cn1nnnc1CN(Cc1ccc(OC)cc1)Cc1cc2cc(C)cc(C)c2[nH]c1=O do in these assays?
Vif-APOBEC3G blk: 2%; Apoferritin bind: 4%; LDHA block: 4; Vif-APOBEC3F blk: -2%; Epigenetic derep: 0%

What do the screens show for `Cc1cccc(C(=O)Nc2ccc(C(=O)N/N=C/c3cccnc3)cc2)c1`?
Vif-APOBEC3G blk: 0%; Apoferritin bind: -8%; LDHA block: -5; Vif-APOBEC3F blk: 14%

How did Cc1ccccc1N(C)S(=O)(=O)c1nnc(NC(=O)C(C)C)s1 do in these assays?
Vif-APOBEC3G blk: 4%; Apoferritin bind: -15%; LDHA block: -19; Vif-APOBEC3F blk: 1%; Epigenetic derep: 22µM*

How did Cc1ccc(NC(=O)Nc2c(C)n(C)n(-c3ccccc3)c2=O)cc1C do in these assays?
Vif-APOBEC3G blk: 0%; Apoferritin bind: -4%; LDHA block: -4; Vif-APOBEC3F blk: -18%; Epigenetic derep: -1%

What do the screens show for `O=c1oc2ccccc2cc1-c1nc(-c2cccc(Cl)c2)cs1`?
Vif-APOBEC3G blk: -8%; Apoferritin bind: 33%; LDHA block: 0; Vif-APOBEC3F blk: -34%; Epigenetic derep: 10%

How did CCCCCCc1cc2cc(-c3nnc(-c4ccccc4OC)o3)c(=O)oc2cc1O do in these assays?
Vif-APOBEC3G blk: 13µM*; Apoferritin bind: -6%; LDHA block: -5; Vif-APOBEC3F blk: inconclusive; Epigenetic derep: inconclusive

How did N/C(=N\OC(=O)c1cc(-c2ccccc2)nc2ccccc12)c1ccc(Cl)cc1 do in these assays?
Vif-APOBEC3G blk: 3%; Apoferritin bind: -6%; LDHA block: -14; Vif-APOBEC3F blk: -11%; Epigenetic derep: 0%

How did CC(C)N1CCc2c(sc(NC(=O)c3ccc(S(=O)(=O)N(C)C4CCCCC4)cc3)c2C(N)=O)C1 do in these assays?
Vif-APOBEC3G blk: inconclusive; Apoferritin bind: inconclusive; LDHA block: -19; Vif-APOBEC3F blk: inconclusive; Epigenetic derep: inconclusive

Results for CCc1ccc(-c2cc(C(F)(F)F)n3nc(C(=O)Nc4cnn(Cc5ccc(C)cc5)c4)cc3n2)s1 ?
Vif-APOBEC3G blk: inconclusive; Apoferritin bind: 6%; LDHA block: -6; Vif-APOBEC3F blk: 11µM*; Epigenetic derep: inconclusive

Results for Cc1ccc(NC(=S)N/N=C2\CCCCC2C)cc1 (configuration not stated) ?
Vif-APOBEC3G blk: inconclusive; Apoferritin bind: -13%; LDHA block: 3; Vif-APOBEC3F blk: 22µM*; Epigenetic derep: 1%

What do the screens show for `O=C(CCSc1ccc(Cl)cc1)NCc1ccccn1`?
Vif-APOBEC3G blk: -3%; Apoferritin bind: -7%; LDHA block: 0; Vif-APOBEC3F blk: -12%; Epigenetic derep: 4%

How did Cc1ccc(-c2cc(-c3ccco3)c3c(N)c(C(=O)NN)oc3n2)cc1 do in these assays?
Vif-APOBEC3G blk: inconclusive; Apoferritin bind: -5%; LDHA block: -6; Vif-APOBEC3F blk: 11µM*; Epigenetic derep: 11%

Results for CCCCCCN1C=CC(=C/C=C(\C#N)C(=O)OCC)C=C1 ?
Vif-APOBEC3G blk: 4%; Apoferritin bind: -18%; LDHA block: 0; Vif-APOBEC3F blk: inconclusive; Epigenetic derep: 10µM*

What do the screens show for `O=[N+]([O-])/C=C\c1ccc(N2CCCC2)c(F)c1`?
Vif-APOBEC3G blk: inconclusive; Apoferritin bind: -19%; LDHA block: 1; Vif-APOBEC3F blk: 25µM*; Epigenetic derep: 1%

How did CN(C)c1ccc(/C=C2\Cc3ccccc3C2=O)cc1 do in these assays?
Vif-APOBEC3G blk: 3.2µM*; LDHA block: 2

How did CC(=O)NC(c1cc(Cl)c2cccnc2c1O)C(C)C (configuration not stated) do in these assays?
Vif-APOBEC3G blk: -6%; LDHA block: 17; Vif-APOBEC3F blk: 8.9µM*

How did NS(=O)(=O)c1ccc(CCNC(=O)COC(=O)CCc2c[nH]c3ccccc23)cc1 do in these assays?
Vif-APOBEC3G blk: 2%; LDHA block: -4; Vif-APOBEC3F blk: -13%

Results for CCn1nc(C(C)C)cc1C(=O)N1CCCC(CO)(Cc2ccc(F)cc2F)C1 (configuration not stated) ?
Vif-APOBEC3G blk: -2%; Apoferritin bind: 5%; LDHA block: -3; Vif-APOBEC3F blk: -4%

How did COc1ccc(NC(=O)c2c(NC(=O)COc3ccccc3)sc3c2CCC(C(C)(C)C)C3)cc1 (configuration not stated) do in these assays?
Vif-APOBEC3G blk: 4%; Apoferritin bind: -6%; LDHA block: -8; Vif-APOBEC3F blk: -3%; Epigenetic derep: -2%
